CYP2C19 act: human CYP2C19 activators, primary screen, biochemical, luminescence. 96,000 tested, under 10 active. recombinant CYP2C19, luciferin-H EGE luminescence; stronger effect = higher value; 0 = fully inhibited enzyme, 1 = untreated enzyme. activation factor at 5 µM. AID 1025, 2008;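 active means activation factor of at least 2 at 5 µM in the primary screen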;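 further: 0 = wells with 2.5 mM tranylcypromine and 1 = vehicle-only wells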
Target sequence (P33261 whole entry, looked up): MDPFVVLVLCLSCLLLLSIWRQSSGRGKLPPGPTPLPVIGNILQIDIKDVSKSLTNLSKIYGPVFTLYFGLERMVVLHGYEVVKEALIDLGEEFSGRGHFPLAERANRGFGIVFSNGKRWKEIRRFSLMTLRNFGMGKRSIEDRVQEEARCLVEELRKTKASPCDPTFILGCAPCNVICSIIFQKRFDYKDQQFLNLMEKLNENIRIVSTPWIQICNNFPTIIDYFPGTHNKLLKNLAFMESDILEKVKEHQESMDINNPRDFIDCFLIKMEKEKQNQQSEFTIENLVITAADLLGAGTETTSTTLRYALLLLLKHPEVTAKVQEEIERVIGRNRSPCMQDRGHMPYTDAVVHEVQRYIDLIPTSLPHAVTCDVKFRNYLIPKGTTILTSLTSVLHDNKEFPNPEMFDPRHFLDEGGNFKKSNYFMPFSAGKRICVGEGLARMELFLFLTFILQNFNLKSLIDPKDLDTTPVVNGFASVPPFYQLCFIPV
CYP2C9 inhib: blockers of cytochrome P450 2C9 activity – biochemical, luminescence, ADME assay, primary screen | CYP2C9 Supersomes, luciferin-H conversion | inhibition, % at 5 µM | hit rate 20% among 96,000 | AID 777, 2007 | P11712;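 active means blocking of liver enzyme CYP2C9 beyond about 50% at 5 µM, limit read from the data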
CYP2C9 act: human CYP2C9 activators, primary screen, biochemical, luminescence; activation factor at 5 µM; hit rate 1.4% among 96,000; recombinant CYP2C9, luciferin-H conversion; stronger effect = higher value; factor 1 = untreated enzyme, 0 = blocked; AID 1024, 2008;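 active means activation factor of 2 or more for CYP2C9 at a 5 µM dose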;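 further: 0 = sulfaphenazole-blocked wells and 1 = vehicle-only wells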
PostGolgi ctrl: growth inhibition of yeast control strain, primary screen, counter-screen for post-Golgi transport modulator project. AID 738, 2007. efflux-deficient yeast background strain, growth absorbance A615, 16 h. inhibition, % at 10 µM. hit rate 5% among 98,000
PostGolgi yeast: phenotypic screen on post-Golgi transport, primary screen. post-Golgi transport phenotypic cell assay. AID 739, 2007. inhibition, % at 10 µM. hit rate 0.9% among 98,000;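 further: yeast cells grown in 1536-well plates; yeast grown about 18 h at 30C before absorbance read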
CYP2C19 inhib: blockers of cytochrome P450 2C19 activity – biochemical, luminescence, ADME assay, primary screen. P33261. inhibition, % at 5 µM. hit rate 21% among 96,000. CYP2C19 Supersomes, luciferin-H EGE luminescence, 30 min;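 active means CYP2C19 inhibition above a set limit at 5 µM in the primary screen, cut at about 50% in these data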;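 further: plate controls were negative control wells for no effect and 2.5 mM tranylcypromine positive control for full effect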
* marks the source's active call; other numbers are inactive results. Rows were chosen to be rich in hits. Some 32% of all compounds tested hit in one or more screens of this group. Unless noted, no stated cut-off is given here; in the data, active means inhibition above about 30%; inactive means the rest.

Screening CCOCCc1nnc(NC(=O)c2cc(OC)c(OC)c(OC)c2)s1 returned CYP2C19 act 0.9, CYP2C9 inhib -4, CYP2C9 act 1, PostGolgi ctrl 2, PostGolgi yeast 4 and CYP2C19 inhib 7.
`O=C(CN(Cc1ccc2c(c1)OCO2)C(=O)c1cnsn1)NC1CCCC1` gave CYP2C19 act 0.1, CYP2C9 inhib 27, CYP2C9 act 0.7, PostGolgi ctrl 15, PostGolgi yeast 3 and CYP2C19 inhib 88*.
`COc1ccc(C2CC(C(F)(F)F)n3nc(C(=O)O)c(Cl)c3N2)cc1OC` (configuration not stated) gave CYP2C19 act 1.1, CYP2C9 inhib 2, CYP2C9 act 1, PostGolgi ctrl -2, PostGolgi yeast 11 and CYP2C19 inhib -9.
Screening Cc1cc(=O)[nH]c(SCn2nnc3ccccc3c2=O)n1 returned CYP2C19 act 1.1, CYP2C9 inhib 2, CYP2C9 act 1, PostGolgi ctrl 6, PostGolgi yeast -4 and CYP2C19 inhib -5.
CN(CCC(=O)Nc1ccc2c(c1)OCO2)Cc1ccccc1 was read as CYP2C19 act 0.7, CYP2C9 inhib 52*, CYP2C9 act 0.5, PostGolgi ctrl 2, PostGolgi yeast -2 and CYP2C19 inhib 32.
CCN(C(=O)CSc1nnc(NC2CCCCC2)s1)C1CCS(=O)(=O)C1 (configuration not stated) was read as CYP2C19 act 1.2, CYP2C9 inhib -7, CYP2C9 act 1.1, PostGolgi ctrl 2, PostGolgi yeast -1 and CYP2C19 inhib -23.
CCn1c(SCCC#N)nnc1-c1ccncc1 was read as CYP2C19 act 0.6, CYP2C9 inhib 2, CYP2C9 act 1, PostGolgi ctrl 7, PostGolgi yeast 6 and CYP2C19 inhib 44.
For O=C(CCCOc1ccccc1)N1CCN(c2ccc(F)cc2)CC1 the results were CYP2C19 act 0.2, CYP2C9 inhib 24, CYP2C9 act 0.8, PostGolgi ctrl 5, PostGolgi yeast -4 and CYP2C19 inhib 77*.
`COCCCNC(=O)CS(=O)Cc1nc(-c2ccccc2C)oc1C` (configuration not stated) gave CYP2C19 act 0.9, CYP2C9 inhib 12, CYP2C9 act 0.9, PostGolgi ctrl 2, PostGolgi yeast -2 and CYP2C19 inhib 6.
For COC(=O)C1=C(C)N=C2SCCC(=O)N2C1/C=C/c1ccccc1 (configuration not stated) the results were CYP2C19 act 0.7, CYP2C9 inhib 28, CYP2C9 act 0.7, PostGolgi ctrl 19, PostGolgi yeast 3 and CYP2C19 inhib 35.
Screening Cc1c(NC(=O)Nc2cccc(Cl)c2)c(=O)n(-c2ccccc2)n1C returned CYP2C19 act 0.9, CYP2C9 inhib 19, CYP2C9 act 0.8, PostGolgi ctrl 37*, PostGolgi yeast -9 and CYP2C19 inhib 6.
Clc1ccc(CN2CCC(c3nc4ccc(Cl)cc4[nH]3)CC2)cc1 was read as CYP2C19 act 0.5, CYP2C9 inhib 47, CYP2C9 act 0.5, PostGolgi ctrl 5, PostGolgi yeast 10 and CYP2C19 inhib 47.
O=C(c1cc2nc(-c3ccco3)cc(C(F)(F)F)n2n1)N1CCN(c2ccccc2)CC1 was read as CYP2C19 act 0.4, CYP2C9 inhib 72*, CYP2C9 act 0.3, PostGolgi ctrl 12, PostGolgi yeast 0 and CYP2C19 inhib 63*.
O=C(NCCc1ccccc1)C1CCN(c2nc3ccccc3o2)CC1 was read as CYP2C19 act 0.9, CYP2C9 inhib 19, CYP2C9 act 0.8, PostGolgi ctrl 6, PostGolgi yeast 0 and CYP2C19 inhib 11.
For Cc1cc(NC(=O)c2c(F)cccc2Cl)n(-c2nc3ccccc3[nH]2)n1 the results were CYP2C19 act 0.1, CYP2C9 inhib 95*, CYP2C9 act 0.1, PostGolgi ctrl 17, PostGolgi yeast -2 and CYP2C19 inhib 86*.
`COc1ccc(/C=C2/SC(=S)N(CCC(=O)O)C2=O)cc1` gave CYP2C19 act 0.7, CYP2C9 inhib 9, CYP2C9 act 0.9, PostGolgi ctrl 3, PostGolgi yeast 10 and CYP2C19 inhib 25.
CC(C)(NC(=O)N1CCCC1)c1cccc(C(C)(C)NC(=O)N2CCCC2)c1 was read as CYP2C19 act 1.1, CYP2C9 inhib 20, CYP2C9 act 0.8, PostGolgi ctrl 4, PostGolgi yeast -2 and CYP2C19 inhib -6.
CCc1[nH]nc2c1C(C(C)C)C(C#N)=C(N)O2 (configuration not stated) was read as CYP2C19 act 0.3, CYP2C9 inhib 32, CYP2C9 act 0.7 and CYP2C19 inhib 75*.
COc1ccc(CC(=O)N2CCN=C2SC)cc1 was read as CYP2C19 act 0.6, CYP2C9 inhib 4, CYP2C9 act 1, PostGolgi ctrl -5, PostGolgi yeast 6 and CYP2C19 inhib 41.
C1=C(CCNCC2CCCCC2)CCCC1 was read as CYP2C19 act 0.1, CYP2C9 inhib -1, CYP2C9 act 1, PostGolgi ctrl 15, PostGolgi yeast -5 and CYP2C19 inhib 88*.
O=[N+]([O-])c1cc(F)c(N2CCCCC2)cc1N1CCOCC1 was read as CYP2C19 act 0.7, CYP2C9 inhib 44, CYP2C9 act 0.6, PostGolgi ctrl 1, PostGolgi yeast -2 and CYP2C19 inhib 25.
For COc1ccccc1Nc1nc(-c2sc(NC(=O)c3ccccc3)nc2C)cs1 the results were CYP2C19 act 1, CYP2C9 inhib 32, CYP2C9 act 0.7, PostGolgi ctrl 0, PostGolgi yeast -4 and CYP2C19 inhib 1.
Screening Cc1onc(-c2ccccc2Cl)c1C(=O)NCc1ccc(N2CCCC2=O)cc1 returned CYP2C19 act 0.5, CYP2C9 inhib 67*, CYP2C9 act 0.3, PostGolgi ctrl 9, PostGolgi yeast 9 and CYP2C19 inhib 53*.
`Cc1cc(C)c(S(=O)(=O)N2CCN(C)CC2)c(C)c1` gave CYP2C19 act 0.9, CYP2C9 inhib -122, CYP2C9 act 2.2*, PostGolgi ctrl 3, PostGolgi yeast 12 and CYP2C19 inhib 7.
O=C(NCCCCNC(=O)c1c(F)c(F)c(F)c(F)c1F)c1c(F)c(F)c(F)c(F)c1F was read as CYP2C19 act 1.2, CYP2C9 inhib 1, CYP2C9 act 1, PostGolgi ctrl 2, PostGolgi yeast -9 and CYP2C19 inhib -19.
For O=C1NC(=O)/C(=C/c2ccccc2Oc2ccc(Cl)cc2)S1 the results were CYP2C19 act 0.8, CYP2C9 inhib 72*, CYP2C9 act 0.3, PostGolgi ctrl 19, PostGolgi yeast 26 and CYP2C19 inhib 16.
For CC1(C)CC(n2c(NCCO)nc3c(c2=O)C2(CCCC2)Cc2ccccc2-3)CCO1 (configuration not stated) the results were CYP2C19 act 0.2, CYP2C9 inhib 84*, CYP2C9 act 0.2, PostGolgi ctrl 26, PostGolgi yeast 4 and CYP2C19 inhib 84*.
